High-throughput results from PubChem BioAssay.
Compounds with a hit are over-represented: about 7.4% of the library has one in this group of screens.
Rab9 promoter act: activates the Rab9 promoter; 320,000 tested, 2.8% active; AID 485297; Huh7 Rab9 promoter-luciferase reporter, luminescence, 24 h; Potency, µM (series often up to 9.22 µM), usual class: activators; note: nearly all actives have a fitted effect of over 60% in size
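Steps: seed 1500 Huh7 Rab9-luc cells per well, rest 2 h at 37 °C; add compound in DMSO; incubate 24 h; add luciferase reagent, 10 min ambient; read luminescence.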
NPC1 prom act: NPC1 promoter activation. Huh7 NPC1 promoter luciferase reporter, 24 h. Potency, µM (top dose mostly 9.22 µM), usual class: activators. 320,000 tested, 2.4% active; note: nearly all actives have a fitted effect of over 60% in size
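Readout is luciferase luminescence, reflecting NPC1 promoter activation in stably transfected Huh7 cells after 24 h compound exposure at 37 °C in reduced-serum medium with 10% FBS.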
ELG1 genotoxic: genotoxicity induction in ELG1-luciferase HEK293T cells; HEK293T ELG1-luciferase reporter, luminescence, 16 h; Potency, µM (titrated, usually from 46 µM), actives largely listed as activators; 330,000 tested, 1.3% active; AID 504466; note: nearly all actives have a fitted effect of over 60% in size
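DMSO vehicle served as control against compound-treated ELG1-luciferase HEK293T cells; exposure lasted 16 hr at 37 °C and 5% CO2, followed by ONE-Glo luminescence detection after 30 min.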
FLuc counter: counter-screen for miR-21 project: firefly luciferase inhibitors or activators; P08659; purified FLuc, Km substrates, luminescence inhibition; Potency, µM (doses to about 57.5 µM), hits mostly inhibitors; 360,000 tested, 6.9% active; AID 588342; note: nearly all actives have a fitted effect of over 55% in size
Target sequence (P08659 whole entry, looked up): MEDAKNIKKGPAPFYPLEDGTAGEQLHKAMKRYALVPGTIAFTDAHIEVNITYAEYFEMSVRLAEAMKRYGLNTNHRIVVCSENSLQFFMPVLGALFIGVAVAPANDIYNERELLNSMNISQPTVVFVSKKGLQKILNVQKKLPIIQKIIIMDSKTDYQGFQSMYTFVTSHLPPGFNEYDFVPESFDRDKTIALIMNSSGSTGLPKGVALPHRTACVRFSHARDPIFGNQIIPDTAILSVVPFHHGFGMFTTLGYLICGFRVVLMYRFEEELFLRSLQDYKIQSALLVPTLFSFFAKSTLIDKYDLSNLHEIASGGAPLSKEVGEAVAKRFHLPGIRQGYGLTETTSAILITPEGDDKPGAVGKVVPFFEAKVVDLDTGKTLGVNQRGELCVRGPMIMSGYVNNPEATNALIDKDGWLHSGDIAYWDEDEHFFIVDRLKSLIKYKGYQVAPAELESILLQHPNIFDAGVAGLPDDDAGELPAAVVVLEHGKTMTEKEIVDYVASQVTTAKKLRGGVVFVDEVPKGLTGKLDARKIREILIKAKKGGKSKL
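Purified P. pyralis luciferase (10nM final) with 10uM D-luciferin and 10uM ATP (Km levels) in 50mM Tris acetate pH 7.5, 10mM Mg acetate, 0.01% Tween-20, 0.05% BSA; qHTS 6-point titration, ~60 µM downward; luminescence read.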
SMN2 splice up: enhancers of SMN2 splice variant expression; 210,000 tested, 2.8% active; Potency, µM (top dose mostly 46.1 µM), most hits filed as activators; HEK293 SMN2-luciferase splicing reporter, luminescence, 30-36 h; note: nearly all actives have a fitted effect of over 55% in size
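HEK293 cells carry an SMN2 […]–luciferase reporter in which exon 7 inclusion puts luciferase in frame. Cells were plated 10-12 h before compound addition, then incubated 30-36 h at 37C. ONE-Glo luminescence was read; sodium butyrate at 4.5 mM final served as control.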
Hits are given with their value; – = inactive; ? = inconclusive; · = no result given; [ ] = remark or other dose. Calls come from the whole dose curve; as a rule, active = well fitted curve in the direction sought with a large enough effect; inconclusive = small, poorly fitted or top-dose-only effect, or another doubt; inactive = no such curve, though single readings can be large; an effect the other way counts as inactive or inconclusive.

SMILES | Rab9 promoter act | NPC1 prom act | ELG1 genotoxic | FLuc counter | SMN2 splice up
COc1cccc(OCc2cc(C(=O)N(C)Cc3nc(C)cs3)no2)c1 | 2.2µM | 3.2µM | 12µM | 12µM | ·
COc1ccc(/C=C2\SC(=S)N(C(C(=O)O)c3ccccc3)C2=O)c(OC)c1 (stereo not given) | – | – | – | 24µM | ·
Cn1c(=O)c2sccc2n2c(CCCC(=O)NC3CCN(Cc4ccccc4)CC3)nnc12 | – | – | – | – | ·
CC(OC(=O)c1ccc([N+](=O)[O-])o1)C(=O)Nc1nc(-c2ccc(F)c(F)c2)cs1 (stereo not given) | ? | ? | – | 24µM | ·
CCOC(=O)N1CCC(NC(=O)c2ccc(CS(=O)c3cccc(Cl)c3)o2)CC1 (stereo not given) | – | – | – | – | ·
O=c1oc2ccccc2cc1-c1csc(NN=C2CCCCC2)n1 | ? | ? | – | 13µM | ?
Cc1ccc(Sc2cc(C)nc(-c3ccccn3)n2)cc1 | – | – | – | 16.9µM | ·
CC(C)(C)OC(=O)N1CCC(c2c(C(=O)NC3CCN(Cc4ccccc4)CC3)cnn2-c2ccc(F)cc2F)CC1 | · | · | · | – | ·
Nc1cccc(-c2nc3ccccc3[nH]2)c1 | 4µM | 2.8µM | ? | 13µM | 13µM
CCc1ccc(NC(=O)CC2C(=O)N(c3ccc(OC)cc3)C(=O)N2Cc2ccc(OC)cc2)cc1 (stereo not given) | · | · | · | – | ·
CCOCCc1nn2c(=O)cc(COC(=O)c3ccccc3OC)nc2s1 | · | · | · | – | ·
CN=c1scc(C)n1/N=C/c1cc(Br)c(O)c(Br)c1 | – | – | – | 11µM | –
CCC1CN(C(=O)N2CCC(C(=O)NCc3ccc(OC)cc3OC)CC2)c2ccccc2O1 (stereo not given) | – | – | – | – | ·
Cc1oc2c(C)c3oc(=O)c(CCC(=O)N4CCC(C(=O)NCCC(=O)O)(c5ccccc5)CC4)c(C)c3cc2c1C | – | – | –[9.26 µM] | – | ·
CCC(Nc1ccc(-c2nc(-c3cccnc3)no2)cc1[N+](=O)[O-])c1ccccc1 (stereo not given) | · | · | · | – | ·
S=c1[nH]nc(-c2ccncc2)n1/N=C/c1cccc(Cl)c1 | – | – | – | – | ·
Cn1ccnc1SCC(=O)Nc1ccc(Oc2ccccc2)cc1 | – | ? | ? | 13µM | –
Cc1ccccc1NC(=O)c1cc2ccccc2o1 | ? | 4µM | 7.3µM | 8.5µM | ·
CCOc1ccccc1/C=C/c1cc(C(=O)O)c2ccccc2n1 | – | – | – | 13.5µM | ·
CC1CC(C)CN(C(=O)COC(=O)Cc2ccc(Br)cc2)C1 (stereo not given) | – | – | – | – | ·
COc1cccc(/C=N/NC(=O)c2nnn(-c3nonc3N)c2-c2cccs2)c1 | – | – | – | ? | ·
Cc1c(C(=O)Nc2cccc(S(=O)(=O)N3CCOCC3)c2)oc2ccc(Br)cc12 | · | · | – | · | ·
O=C(NC1CCCCCC1)c1cc2ccccc2oc1=O | – | 3.16µM | – | 2.69µM | ·
Cc1cc2c(NC3CCCCC3)ncnc2s1 | – | – | – | – | ·
Brc1ccc(-c2ccc(/C=N/Nc3nncc(-c4ccccc4)n3)o2)cc1 | – | – | – | – | –
SMILES | Rab9 promoter act | NPC1 prom act | ELG1 genotoxic | FLuc counter | SMN2 splice up
CCOC(=O)c1cc(-c2ccccc2)sc1N | ? | – | – | 21µM | ?
Cc1ccc(-c2nnc(-c3ccc(NC(=O)c4ccco4)cc3)o2)cc1 | – | – | – | – | –
Cc1ccc(-c2nc(C#N)c(NCCc3ccccn3)o2)cc1 | ? | 3.55µM | ? | ? | ?
CCOC(=O)c1sc(NC(=O)c2ccco2)nc1-c1ccccc1 | – | – | – | – | –
COc1ccc(CNC(=O)c2cc3c(=O)n4cccc(C)c4nc3s2)cc1 | · | · | · | – | –
CC(=O)N1CCN(c2nc3ccc(Br)cc3s2)CC1 | ? | 3.2µM | ? | 15µM | ·
COc1cc(CCN2C(=O)c3cccc4cccc(c34)C2=O)c(S(=O)(=O)NCCO)cc1OC | – | – | – | 13µM | ·
COc1cccc(CNC(=O)CCn2cnc3ccccc3c2=O)c1 | · | · | · | – | ·
O=C(N/N=C/c1cccc(Oc2ccccc2)c1)c1ccc(O)cc1O | – | – | – | 17µM | ·
COc1ccc(-c2cc(C(=O)Nc3c(C)n(C)n(-c4ccccc4)c3=O)c3ccccc3n2)cc1 | – | – | – | 15µM | ·
Cc1cc(N2CCCCC2)n2ncc(-c3ccccc3)c2n1 | 0.32µM | 0.45µM | ? | 0.27µM | –
O=C(/C=C/c1ccco1)N1CCCC(c2ccccc2)C1 (stereo not given) | – | – | – | ? | –
COc1ccc(NC(=O)C(=O)Nc2cccc3cccnc23)cc1OC | ? | – | – | – | ·
Cc1ccc(NC(=O)CN(C)C(=O)CNC(=O)c2sc3ccccc3c2Cl)cc1 | – | ? | 16.4µM | 2.69µM | ·
Cc1ccc(-c2nnc(Nc3ccc4c(c3)OCO4)c3ccccc23)cc1S(=O)(=O)NC(C)C | – | – | – | 5.4µM | –
c1ccc(CCCc2nc(-c3ccccn3)no2)cc1 | 2.2µM | 2.8µM | ? | 17µM | 20µM
O=C(NCCCN1CCOCC1)c1cc(-c2ccc3c(c2)OCO3)nc2ccccc12 | – | – | – | ? | –
Cc1c2cnn(CC(=O)NC3CCCC3)c(=O)c2c(C)n1Cc1ccccc1 | ? | ? | ? | 24µM | ·
O=C1/C(=C/c2ccccn2)COc2ccccc21 | – | – | – | 8.5µM | –
O=C(CNC(=O)c1cccs1)NCC(=O)OCc1c(F)cccc1Cl | – | – | – | – | –
Cc1cc(C(=O)N/N=C/c2ccc3c(c2)OCO3)c(C)o1 | 3.2µM | ? | ? | 6µM | ·
CC(C)c1nc(SCC(=O)Nc2ccc(C(=O)O)cc2)c2c3c(sc2n1)CCCC3 | – | – | – | 27µM | ·
OCC[C@H]1C[C@@H](O)[C@H](O)[C@]2(Cc3ccccc3CO2)O1 | – | – | – | – | ·
Clc1ccccc1-c1nnc(SCc2nc(-c3ccccc3)no2)n1-c1ccccc1 | · | · | · | – | –
O=C(CNC(=O)c1cccs1)Nc1ccc2c(c1)OCCO2 | 1.12µM | 1.26µM | 1.64µM | 6.01µM | ·
SMILES | Rab9 promoter act | NPC1 prom act | ELG1 genotoxic | FLuc counter | SMN2 splice up
O=C(NCCc1ccccc1)Nc1ccc2c(c1)OCO2 | 1.4µM | 2.5µM | ? | 11µM | 14µM
COC(=O)c1ccc(OC(=O)c2cccs2)cc1 | – | – | – | 23.9µM | –
O=C(O)c1cccc(N/N=C/c2cccnc2)c1 | 0.316µM | ? | – | 2.39µM | 8.91µM
CC(=O)c1ccc(NC(=O)CSc2ccc(-c3ccc4c(c3)OCO4)nn2)cc1 | ? | – | – | ? | –
COc1ccc(/C=C(/C#N)c2nc(-c3cc4ccccc4oc3=O)cs2)cc1 | · | · | · | – | –
CSc1ccccc1-c1nnc(-c2ccc(Cl)c(Cl)c2)o1 | ? | ? | ? | 7.6µM | –
O=C(/C=C/Nc1ccc(F)c(F)c1)c1ccc(Br)cc1 | 2.5µM | 2µM | ? | 1.5µM | 13µM
CCOc1ccccc1/C=C/c1nc2ccccc2[nH]c1=O | 3.98µM | 3.16µM | – | – | ·
Cn1cnc2cc(NC(=O)c3ccco3)ccc21 | ? | 2.8µM | 7.3µM | 19µM | 7.1µM
Clc1ccc(-c2nc3c4cnn(-c5ccccc5Br)c4ncn3n2)c(Cl)c1 | · | · | · | – | –
CCc1ccc(OCC(=O)O/N=C(\N)c2ccncc2)c(Br)c1 | 2µM | 3.16µM | ? | 7.57µM | ·
Cc1nnc(CN(C)C(=O)c2cc(COc3ccc(C)c(C)c3)on2)o1 | – | – | – | ? | ·
COc1ccc(-n2nnnc2SCC(=O)Nc2ccc(OC)cc2OC)cc1 | – | – | – | – | ·
COc1ccccc1OCC(=O)N/N=C/c1cccc2cccnc12 | – | – | – | – | ·
O=C(CSc1ccc2nnc(CCNC(=O)c3ccccc3)n2n1)Nc1ccccc1 | – | – | – | – | –
Cc1ccnc(NC(=S)NC(=O)c2cncc(Br)c2)c1 | ? | ? | ? | ? | –
O=C(Nc1ccc(N2CCCCCC2)cc1)c1cccc(S(=O)(=O)N2CCOCC2)c1 | – | – | – | ? | ·
